About 83,000 compounds went through this panel and 20% of them were active in at least one assay; those are over-represented in the sample as a whole.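 48-hour exposure, single concentration, 96-well plates; percent growth endpoint where 0 means no net growth. Active: below 10.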 Values without a mark were called inactive. Calls of active or inactive are those of the source.

Common to all, as to assay: NCI-60 one-dose screen, 48 h (100 = growth as untreated, 0 = no growth, -100 = all killed)
What all share (details): 10 µM unless noted

For test [1], the system named is NCI-H23 lung.
In test [2] the test system is NCI-H226 lung.
In test [3] the test system is NCI-H322M lung.
In test [4] the test system is HOP-62 NSCLC.
The subject of test [5] is NCI-H460 lung.
Test [6] relates to HOP-92 NSCLC.
Test [7] has as its system NCI-H522 lung.
For test [8], the system named is A549/ATCC NSCLC.
The subject of test [9] is 786-0 renal.
Test [10] deals with COLO 205 colon.

On to `Cn1cc(-c2nnc(-c3cn(C)c4ncccc34)o2)c2ccccc21`, for which the growth in [1] is 51.3%; in [2], 64.9%; in test [3] it was 75.8%; in test [4], 32.6%; in [5] it was 23.7%; in test [6], 7.94% (active). Also, the growth in test [7] is 21.3%; in [8], 36%; in test [9] it was 59.7%; in test [10] it was 25.7%.

Regarding `COc1cc2c(c(Br)c1N)-c1cc(Br)c(N)cc1C2=O`, the growth is 49.9% in test [1]; -24.1% (active) in test [2]; 71.2% in test [3]; 60.8% in [4]; 45.7% in test [5]; 54.9% in test [6]. Further, the growth in test [7] is 70.5%; in test [8], 83.5%; in test [9] it was 58.8%; in test [10] it was 79.3%.

With `COc1ncc(-c2ccc3nc(N)n(-c4ccccc4C(F)(F)F)c(=O)c3c2)cc1S(=O)(=O)Nc1ccc(F)cc1F`, the growth in test [1] is 30.6%; in [2] it was 88.9%; in test [3] it was -11.6% (active); in test [4] it was 82.4%; in test [5] it was 28.1%; in test [6], 25.3%. Besides, the growth was 46.8% in test [7], 29% in test [8], 33.7% in test [9] and -66.2% (active) in test [10].

In the case of `CCCOc1ccc(-c2nc(-c3ccc(N)cc3)cs2)cc1`, the growth in [1] was 96.8%; in [2], 111%; in test [3] it was 103%; in test [4], 107%; in [5] it was 98%; in test [6], 94.4%. Besides, the growth was 89.3% in [7], 93.5% in test [8], 87.1% in test [9] and 143% in test [10].

As to `O=C(NCCCNC(=O)OCc1ccc2c(Br)cc(Br)c(O)c2n1)OCc1ccc2c(Br)cc(Br)c(O)c2n1`, the growth is -46.3% (active) in [1]; 2.3% (active) in [2]; 32.7% in [3]; -19.1% (active) in test [4]; 4.8% (active) in [5]; -80.3% (active) in test [6]. The growth in test [7] is -60.9% (active); in test [8] it was 6.61% (active); in test [9], -58.9% (active); in test [10], -76.8% (active).

With `COc1ccc(/C=C(/C(=O)c2ccc(Cl)cc2)C(=O)C(F)(F)F)cc1`, the growth is 91.4% in test [1]; 99.9% in test [2]; 77.7% in test [3]; 91.9% in [4]; 109% in test [5]; 101% in [6]. In addition, the growth in test [7] was 74.8%; in test [8], 92%; in [9], 99.1%; in test [10] it was 110%.

`CCOC(=O)c1nc2c3ccccc3ccn2c1C(=O)OC`: the growth in test [1] is 97.2%; in [2], 97.2%; in [3], 95.6%; in test [4] it was 95.5%; in test [5] it was 103%; in test [6], 103%. The growth in test [7] is 90.6%; in test [8], 92.8%; in [9], 93.8%; in [10], 104%.

Turning to `CN(C)c1cc(NN=C(c2ccc(O)cc2)c2ccc(O)cc2)c([N+](=O)[O-])cc1[N+](=O)[O-]`, the growth in test [1] is 41%; in [2], 98.7%; in test [3], 117%; in test [4], 58%; in test [5], 30.4%; in test [6] it was 73%. The growth was 1.73% (active) in test [7], 13.2% in [8], 16.7% in [9] and 89.5% in test [10].

As to `CSc1nc2c(c(=O)n1C)C1(C(=O)N(Cc3ccccc3)c3ccccc31)c1c(nc(SC)n(C)c1=O)N2`, the growth in test [1] is 92.9%; in test [2] it was 74.3%; in test [3] it was 95.5%; in test [4] it was 84%; in test [5], 87.2%; in [6], 93.2%. In addition, the growth in [7] was 73.9%; in [8] it was 68.5%; in test [9] it was 113%; in test [10], 105%.

For `CNC(=O)c1cc(Oc2cccc3nc(NC(=O)Nc4cc(C(F)(F)F)cc(C(F)(F)F)c4)ccc23)ccn1`, the growth in test [1] was 50.8%; in test [2], 43.1%; in test [3], 25.5%; in [4], 6.73% (active); in test [5] it was 34.9%; in test [6], -23.7% (active). Also, the growth in test [7] was 24.3%; in test [8], 18.6%; in [9], -35.6% (active); in test [10], 53.9%.

Take `O=C(CCN1CCCCC1)c1ccc(Cl)cc1`: the growth in test [1] is 110%; in test [2], 94.6%; in test [3] it was 99.9%; in test [4], 100%; in test [5], 97.8%; in [6], 83.1%. Moreover, the growth in test [7] was 95.8%; in test [8], 109%; in test [9], 103%; in test [10], 107%.

As to `CCn1cc(-c2cc(-c3ccc(Cl)cc3)nc(N)n2)c(-c2ccc(Br)cc2)n1`, the growth in [1] is 79.4%; in [2], 86.1%; in [3], 92.6%; in test [4] it was 74.7%; in [5] it was 95.4%; in [6] it was 74.2%. The growth was 48.7% in test [7], 64.7% in test [8], 89.4% in test [9] and 85.7% in [10].

Regarding `COc1ccc(-c2nc3ccccn3c2/C=C/C(=O)c2cc(OC)c(OC)c(OC)c2)cc1OC`, the growth was 16.3% in test [1]; 23.3% in test [2]; 51.3% in test [3]; 28.5% in test [4]; 0.623% (active) in test [5]; -22.5% (active) in test [6]. Besides, the growth in test [7] is -5.63% (active); in [8], 20.7%; in test [9] it was 24.7%; in test [10], 17.9%.

Turning to `C#C[C@]1(O)CC[C@H]2[C@@H]3CC=C4c5nc(Nc6ccccn6)sc5CC[C@]4(C)[C@H]3CC[C@@]21C`, the growth is 34.7% in test [1]; 38.1% in test [2]; 35.8% in test [3]; -10.4% (active) in [4]; 4.83% (active) in test [5]; -24.5% (active) in test [6]. Besides, the growth in test [7] was -6.06% (active); in [8] it was 14.5%; in [9], -69.6% (active); in test [10], 35%.

In the case of `CCOC(=O)c1nn(C2CCCCO2)c2ccc(NC(=O)CN3CCCC3)cc12` (stereo not drawn), the growth in [1] is 110%; in test [2], 110%; in test [3], 89.7%; in test [4], 92.7%; in test [5], 100%; in test [6], 106%. For the same molecule, the growth was 97.9% in [7], 100% in test [8], 93.3% in test [9] and 126% in test [10].

Take `O=[N+]([O-])c1ccc(O)c(-c2nc3ccccc3s2)c1`: the growth in test [1] was 47.3%; in test [2], 83.7%; in [3], 90.7%; in [4], 88.8%; in test [5], 63.2%; in test [6] it was -5.6% (active). The growth in test [7] was 58.6%; in test [8], 84.2%; in [9] it was 73.8%; in [10] it was 103%.

On to `CC1=CC[C@@H]2C(C)(C)C(=O)CC[C@@]2(C)[C@@H]1COc1ccc2ccc(=O)oc2c1`, for which the growth in [1] is 83%; in [2], 43.8%; in test [3] it was 89.3%; in [4] it was 97.5%; in [5] it was 89.2%; in test [6], 73.9%. In addition, the growth is 53.6% in test [7], 89.9% in test [9] and 71.1% in test [10].

Consider `COc1ccc(C(C(=O)O)c2ccc(OC)cc2)cc1`, for which the growth in test [1] was 113%; in [2], 104%; in test [3], 121%; in test [4], 112%; in [5], 117%; in test [6], 106%. Moreover, the growth is 106% in test [7], 107% in test [9] and 117% in test [10].

For `O=C(NCc1ccccc1)C(Cl)Cl`, the growth in test [1] was 104%; in test [2] it was 93.3%; in test [3], 102%; in test [4], 98.6%; in [5] it was 108%; in [6], 95.1%. Also, the growth in [7] was 101%; in [9], 104%; in test [10], 116%.

Regarding `O=C(Nc1ccc(CN2CCOCC2)c(C(F)(F)F)c1)c1nc2ccc3[nH]ncc3c2c2c1CCCC2`, the growth in test [1] was 93.2%; in [2] it was 91.2%; in test [3], 102%; in [4], 78.8%; in test [5], 90.1%; in test [6] it was 99.2%. Also, the values for the growth in test [7], in test [9] and in [10] were 87.3%, 101% and 83.4%, respectively.

Consider `CCOC(=O)C(C(C)=O)c1nc2sc3cc(Cl)c(Cl)cc3n2c(=O)c1C#N` (stereo not drawn), for which the growth in [1] was 94.7%; in test [2], 95.3%; in test [3] it was 114%; in test [4] it was 109%; in test [5], 92.7%; in test [6], 76.8%. Besides, the growth in [7] was 62.9%; in [9] it was 114%; in [10], 108%.

As for `Cc1ccc(-c2cc(-c3ccc(C)cc3)nc(NCCNc3ccnc4cc(Cl)ccc34)n2)cc1`, the growth is -12% (active) in test [1]; -59.2% (active) in test [2]; 14.9% in [3]; -7.66% (active) in test [4]; -68.8% (active) in test [5]; -33.9% (active) in [6]. In addition, the results for the growth in test [7], in test [9] and in test [10] were -63.6% (active), -91.4% (active) and -85.8% (active), respectively.

Turning to `Cc1ccc(NC(=S)/N=c2/n(-c3ccccc3)nc3n2CCN3C2=NCCN2)cc1`, the growth was 104% in test [1]; 92.3% in test [2]; 103% in test [3]; 92.7% in [4]; 104% in test [5]; 75.3% in test [6]. The growth in [7] was 96.7%; in test [9], 53.5%; in test [10], 106%.

As for `CC(=O)CC(=O)SC1=NCCS1`, the growth in [1] was 108%; in [2], 112%; in test [3], 113%; in test [4], 123%; in test [5], 106%; in [6] it was 101%. The growth in test [7] was 95.8%; in test [9], 109%; in test [10], 109%.

For `CC1Cc2c(Cl)ncnc2N(C)c2ccc(Cl)cc21` (stereo not drawn), the growth in test [1] is 13.5%; in test [2], -5.56% (active); in test [3], 36.8%; in test [4], 13.6%; in test [5] it was 19.2%; in test [6], 8.05% (active). Further, the growth was -68.3% (active) in [7], 8.16% (active) in test [9] and -77.6% (active) in test [10].

With `C=CCCC1(C)NC(=O)NC1=O` (stereo not drawn), the growth in test [1] was 96.5%; in [2] it was 105%; in [3], 108%; in test [4] it was 84%; in [5], 104%; in [6], 87.1%. Moreover, the growth in [7] was 86.1%; in test [9] it was 93.5%; in test [10], 102%.

As to `CNc1cc(C(=O)O)nc(NC)n1`, the growth in [1] is 100%; in test [2], 98.8%; in test [3], 95.7%; in test [4], 103%; in test [5], 99.2%; in test [6], 87.1%. Besides, the growth in [7] was 97.1%; in test [9], 105%; in test [10], 105%.

For `COc1cc(/C=C/C(=O)/C=C/c2ccc(-n3ccnc3C)cc2)ccc1O`, the growth was 64% in [1]; 89.1% in [2]; 100% in test [3]; 88.5% in [4]; 81.2% in [5]; 95.1% in test [6]. Further, the growth in test [7] is 81.4%; in test [9], 97.2%; in [10] it was 60.1%.

The record behind these values is PubChem BioAssay (NCI).
